Unmarked numbers belong to inactive results. For some of these results: Results with a measured potency or affinity are listed apart. Calls of active or inactive are those of the source. Unless noted, how the calls were made is not given here.
Legend:
[1] = antimalarial activity against Dd2 strain (AID 2302;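 active means growth inhibition above 50% at the single 2 µM test dose, taken to imply half-maximal potency below 2 µM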;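 further: 0% = DMSO untreated growth and 100% = chloroquine plus artemisinin killed control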); details: P. falciparum Dd2 in RBCs, LDH growth readout, 72 h; at 2 µM; stronger effect = higher value
[2] = human hepatoma cell viability loss – ATP luminescence, cytotoxicity control for P. falciparum antimalarial project, primary screen (AID 2303;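 active means inhibition above 50%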;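 further: 0% = DMSO wells and 100% = digitonin-killed cells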); details: HepG2 viability, 24-48 h, at 10 µM, stronger effect = higher value
[3] = biological target: L-lactate dehydrogenase (Plasmodium falciparum (isolate CDC / Honduras)) (UniProt Q27743); experiment: PfLDH activity inhibition – cell lysate, 3D7 strain, counter-screen for P. falciparum growth inhibition project (AID 2304);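 further: 0% = vehicle and 100% = reference inhibitor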; details: P. falciparum 3D7 crude extract, LDH APAD/NBT absorbance; at 2 µM; stronger effect = higher value
[4] = inhibition of 3D7 malaria parasite growth – strain 3D7 (AID 2306);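 further: 0% = DMSO wells and 100% = chloroquine plus artemisinin control wells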; details: P. falciparum 3D7 erythrocytic growth, LDH absorbance, 72 h; at 2 µM; stronger effect = higher value
[5] = biological target: Calcium-dependent protein kinase 1 (Plasmodium falciparum (isolate 3D7)) (UniProt P62344); experiment: PfCDPK1 kinase inhibitors, biochemical, TCAMS library (AID 1159585; cut-off not given, nearly all actives have IC50 up to about 0.98 µM;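 further: inhibitors leave more ATP so luminescence rises with inhibition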); details: recombinant PfCDPK1, Kinase-Glo ATP depletion luminescence
[6] = biological target: Plasmodium falciparum protein kinase 6 (PK6, PF3D7_1337100) (UniProt Q8IDW1); experiment: PfPK6 kinase inhibitors, biochemical, TCAMS library (AID 1159586); details: recombinant PfPK6, Kinase-Glo ATP depletion luminescence
[7] = biological target: Protein kinase 7 (PK7), Plasmodium falciparum 3D7 (PF3D7_0213400) (UniProt Q7YTF7); experiment: inhibition of Plasmodium PK7 catalytic activity – biochemical, TCAMS antimalarial set, Kinase-Glo luminescence (AID 1159587); details: recombinant PfPK7, Kinase-Glo ATP depletion luminescence
[8] = biological target: Calcium-dependent protein kinase 4 (Plasmodium falciparum (isolate 3D7)) (UniProt Q8IBS5); experiment: PfCDPK4 kinase inhibitors, biochemical, TCAMS library (AID 1159588; cut-off not given, nearly all actives have IC50 up to about 0.91 µM); details: recombinant PfCDPK4, Kinase-Glo ATP depletion luminescence
Calcium-dependent protein kinase 4 (Plasmodium falciparum (isolate 3D7)), sequence (Q8IBS5 whole entry, looked up): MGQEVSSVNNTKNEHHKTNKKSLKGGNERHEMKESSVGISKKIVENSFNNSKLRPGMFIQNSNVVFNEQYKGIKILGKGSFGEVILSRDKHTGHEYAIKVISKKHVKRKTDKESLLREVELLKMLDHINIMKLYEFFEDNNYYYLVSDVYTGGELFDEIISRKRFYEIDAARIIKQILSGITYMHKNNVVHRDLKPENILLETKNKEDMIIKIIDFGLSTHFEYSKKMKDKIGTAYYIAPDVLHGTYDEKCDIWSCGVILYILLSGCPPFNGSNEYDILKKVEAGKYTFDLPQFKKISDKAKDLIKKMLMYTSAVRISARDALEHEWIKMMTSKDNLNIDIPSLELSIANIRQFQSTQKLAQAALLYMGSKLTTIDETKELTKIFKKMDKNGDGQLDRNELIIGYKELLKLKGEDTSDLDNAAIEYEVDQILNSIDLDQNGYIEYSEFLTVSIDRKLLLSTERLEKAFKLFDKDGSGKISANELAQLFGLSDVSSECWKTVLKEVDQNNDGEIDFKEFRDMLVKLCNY

L-lactate dehydrogenase (Plasmodium falciparum (isolate CDC / Honduras)), sequence (Q27743 whole entry, looked up): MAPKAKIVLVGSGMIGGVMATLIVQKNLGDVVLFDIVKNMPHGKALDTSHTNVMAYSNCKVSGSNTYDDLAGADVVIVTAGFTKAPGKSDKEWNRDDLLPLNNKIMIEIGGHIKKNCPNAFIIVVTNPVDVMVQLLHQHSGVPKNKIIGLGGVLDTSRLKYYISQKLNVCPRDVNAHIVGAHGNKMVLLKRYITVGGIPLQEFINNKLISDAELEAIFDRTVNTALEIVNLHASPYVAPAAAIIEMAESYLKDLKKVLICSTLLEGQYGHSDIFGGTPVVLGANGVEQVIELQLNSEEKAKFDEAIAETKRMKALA
Protein kinase 7 (PK7), Plasmodium falciparum 3D7 (PF3D7_0213400), sequence (Q7YTF7 1-343): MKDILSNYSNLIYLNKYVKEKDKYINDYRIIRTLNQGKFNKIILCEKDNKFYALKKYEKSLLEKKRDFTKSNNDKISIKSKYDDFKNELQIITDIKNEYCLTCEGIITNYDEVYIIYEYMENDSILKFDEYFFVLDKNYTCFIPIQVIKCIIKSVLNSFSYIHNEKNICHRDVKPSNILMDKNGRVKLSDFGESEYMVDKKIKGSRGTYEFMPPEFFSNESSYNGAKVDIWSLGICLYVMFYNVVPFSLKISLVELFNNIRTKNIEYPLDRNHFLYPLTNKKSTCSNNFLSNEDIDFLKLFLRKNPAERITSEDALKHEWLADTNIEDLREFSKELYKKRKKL
Calcium-dependent protein kinase 1 (Plasmodium falciparum (isolate 3D7)), sequence (P62344 whole entry, looked up): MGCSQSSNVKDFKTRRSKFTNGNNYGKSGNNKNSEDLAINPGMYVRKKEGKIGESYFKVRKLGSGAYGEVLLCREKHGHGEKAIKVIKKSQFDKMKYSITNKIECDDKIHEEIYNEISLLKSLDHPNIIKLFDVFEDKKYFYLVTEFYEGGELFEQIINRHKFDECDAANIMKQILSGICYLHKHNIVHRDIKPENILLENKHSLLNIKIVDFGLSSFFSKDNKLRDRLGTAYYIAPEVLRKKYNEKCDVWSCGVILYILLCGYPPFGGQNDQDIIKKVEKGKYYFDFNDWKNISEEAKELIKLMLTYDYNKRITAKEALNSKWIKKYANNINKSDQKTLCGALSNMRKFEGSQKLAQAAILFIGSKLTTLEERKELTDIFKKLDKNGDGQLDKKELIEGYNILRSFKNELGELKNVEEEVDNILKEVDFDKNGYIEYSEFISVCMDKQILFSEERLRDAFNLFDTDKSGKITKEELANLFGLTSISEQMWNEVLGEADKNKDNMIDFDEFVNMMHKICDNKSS
Plasmodium falciparum protein kinase 6 (PK6, PF3D7_1337100), sequence (Q8IDW1 1-305): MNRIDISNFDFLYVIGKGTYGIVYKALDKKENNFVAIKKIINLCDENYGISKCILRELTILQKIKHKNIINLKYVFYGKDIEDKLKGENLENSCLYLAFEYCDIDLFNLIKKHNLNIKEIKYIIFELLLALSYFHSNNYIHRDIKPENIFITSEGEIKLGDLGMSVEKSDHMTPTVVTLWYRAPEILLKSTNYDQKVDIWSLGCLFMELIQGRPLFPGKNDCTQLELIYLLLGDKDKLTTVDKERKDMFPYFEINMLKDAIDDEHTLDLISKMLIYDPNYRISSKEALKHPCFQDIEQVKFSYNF

Compound | growth inhibition [1] | inhibition [2] | inhibition [3] | growth inhibition [4] | outcome [5] | outcome [6] | outcome [7] | outcome [8]
Cc1ccc(NC(=O)c2ccc3ncccc3c2)cc1OC1CCN(Cc2ccc(F)cc2)CC1 | 22% | 6% | 1% | 91% (active) | inactive | inactive | inactive | inactive
CC(C)(C)NS(=O)(=O)c1cc(C(=O)N2CCC(CCN3CCC(O)(c4cccc(C(F)(F)F)c4)CC3)(c3cccc(F)c3)CC2)c(Cl)cc1F | 55% (active) | 15% | -6% | 88% (active) | inactive | inactive | inactive | inactive
CCN1CCCC(CNC(=O)/C(=C/C=C/c2cc3cc(Cl)c(Cl)cc3[nH]2)OC)C1 (stereo not given) | 89% (active) | 33% | -1% | 93% (active) | inactive | inactive | inactive | inactive
CCOC(=O)c1cnc2cc(N3CCCC3)c(Cl)cc2c1OCC | 97% (active) | 0% | -2% | 97% (active) | inactive | inactive | inactive | inactive
O=C(Nc1cccc(CN2CCCN(Cc3ccc(F)cc3)CC2)c1)c1ccc(Cl)c(Cl)c1 | 17% | 27% | 7% | 95% (active) | inactive | inactive | inactive | inactive
CC(C)Oc1ccc(CCCON2C(N)=NC(N)=NC2(C)C)cc1 | 94% (active) | 66% (active) | 0% | 96% (active) | inactive | inactive | inactive | inactive
COc1cccc(C(=O)Nc2ccc(Nc3nc(C)cc(N(C)C)n3)cc2)c1 | 33% | 1% | -2% | 92% (active) | inactive | inactive | inactive | inactive
CCCc1cc(Cc2cnc(N)nc2N)cc(CCC)c1OCCCCC(=O)O | 23% | 18% | -2% | 95% (active) | inactive | inactive | inactive | inactive
N#Cc1ccc2c(c1)CCN(CCC1CCC(NC(=O)/C=C/c3cc(Br)cs3)CC1)CC2 (stereo not given) | 1% | 3% | 5% | 93% (active) | inactive | inactive | inactive | inactive
O=C(/C=C/c1cccc(Cl)c1)NCCCCCN1CCC(c2c[nH]c3ccccc23)CC1 | 17% | 46% | -2% | 89% (active) | inactive | inactive | inactive | inactive
Cc1cc(Nc2ccccc2)nc(NCCOc2ccccc2)n1 | 48% | -5% | -1% | 100% (active) | inactive | inactive | inactive | inactive
NC1=NC2(CCCCC2)N(OCCCCCCCCNc2nc(N)nc(N)n2)C(N)=N1 | 99% (active) | 44% | -5% | 96% (active) | inactive | inactive | inactive | inactive
COc1ccc(C2CC(=O)C3=C(C2)NC(C)=C(C(=O)OC(C)C)C3c2ccc(O)cc2)cc1OC (stereo not given) | 98% (active) | -1% | -3% | 99% (active) | inactive | inactive | inactive | inactive
Cc1[nH]c(C)c(-c2ccc(/C=C/c3ccccn3)cc2)c(=O)c1Cl | 96% (active) | -9% | -2% | 97% (active) | inactive | inactive | inactive | inactive
Cc1ccc2nc3c(cc(C(=O)NCc4ccccc4)c(=N)n3CCCn3ccnc3)c(=O)n2c1 | -1% | 10% | -3% | 93% (active) | inactive | inactive | inactive | inactive
COc1ccc2nccc(N3CCN(CCNCc4ccc5c(n4)NC(=O)CS5)CC3)c2n1 | 67% (active) | 10% | 1% | 100% (active) | inactive | inactive | inactive | inactive
CC1(C)N=C(N)N=C(N)N1OCCCCON1C(N)=NC(N)=NC1(C)C | 95% (active) | 54% (active) | 4% | 97% (active) | inactive | inactive | inactive | inactive
O=C(Nc1ccc(-c2cccc(-c3nc4ccccc4[nH]3)c2)cc1)Nc1ccc(Cl)c(Cl)c1 | 80% (active) | 61% (active) | -2% | 101% (active) | inactive | inactive | inactive | inactive
CCCC(CNC(=O)c1cc2c(Cl)cc(Cl)cc2[nH]1)CNc1cc(=O)c2ccccc2[nH]1 (stereo not given) | 94% (active) | 9% | -5% | 100% (active) | inactive | inactive | inactive | inactive
Fc1ccc(Nc2ccnc3cc(I)ccc23)c(Cl)c1 | 24% | 35% | 1% | 95% (active) | inactive | inactive | inactive | inactive
